Reference: PubChem BioAssay
Inconclusive results are not listed. Calls of active or inactive are those of the source.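 The calls were made as follows, unless noted: active = viability at or below 10% of carrier control in both of two separate runs; inconclusive = viability at or below 10% in only one of the two runs; inactive = the rest.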

Tests used:
[1] = Her2 expression decrease, cell viability multiplex – SKBR3 breast tumor cells, AlphaScreen, ATP viability, primary screen (AID 461;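 active = Her2 level under about 52% in both replicate screens, with viability over 70% of control, limit read from the data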;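 as to Her2 level: lower value means less Her2 protein in the cells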;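 as to viability: percent of carrier control wells set as 100% viability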); conditions: SKBR3 Her2 protein level, 18-24 h, measured here: SKBR3 viability, ATP luminescence, at 10 µM
[2] = molecular target: Receptor tyrosine-protein kinase erbB-2 (Homo sapiens) (UniProt P04626); test: as above; conditions: 18-24 h, at 10 µM, stronger effect = lower value
[3] = reduced viability of SK-BR-3 breast cancer cells – cell-based, 24 h, human, pilot screen (AID 572); conditions: SK-BR-3 viability, CellTiter-Glo luminescence, at 10 µM, stronger effect = lower value;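 also: compound exposure lasted between 18 and 24 h rather than exactly 24 h; 100% = carrier-treated control wells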
[4] = HUVEC growth inhibition – cell-based, human, primary screen (AID 575;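 active = viability at or below 30% in both replicate assays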;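 also: 100% = median of untreated cell wells with 0.1% DMSO on each plate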); conditions: HUVEC proliferation, CellTiter-Glo luminescence, 72 h; at 10 µM; stronger effect = lower value
[5] = H69AR cell proliferation blockers – human, duplicate replicates, primary screen (AID 580;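 active = viability at or under a set limit in both replicates, limit being median viability minus 3 SD, cut at about 48% in these data, passing the limit was not always enough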;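 also: 100% = mean luminescence of untreated wells and 0% = no signal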); conditions: H69AR lung tumor cells viability, ATP luminescence, 72 h; at 10 µM; stronger effect = lower value
[6] = MRP1 drug-resistance reversers in H69AR cells – cell-based, doxorubicin co-treatment, pilot screen (AID 601;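 active = viability loss from added drug above about 55%, and viability with drug at most 40%, in both replicates, limit read from the data, passing the limit was not always enough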); conditions: CellTiter-Glo, 72 h, at 10 µM; for differential viability (reversal): stronger effect = higher value
[7] = yeast transport mutant growth inhibition pilot in 384-well plates, post-Golgi transport modulator project (AID 636; in the data active = inhibition above about 31%); conditions: absorbance 615 nm, about 18 h, stronger effect = higher value
[8] = growth suppression of yeast trafficking mutant, preliminary HTS, modulators of trafficking downstream of Golgi apparatus project, 1536-format plate, OD 615 nm (AID 637; in the data active = inhibition above about 30%); conditions: yeast transport mutant growth, absorbance 615 nm, 18 h; stronger effect = higher value
[9] = S. cerevisiae growth inhibition in permissive medium (OD615), pilot counter-assay for S. cerevisiae lifespan shortening project, permissive growth control (AID 705;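 active = growth inhibition above 25% in both replicates, a cutoff set 3 SD above the mean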); conditions: OD615, 24 h, at 10 µM, stronger effect = higher value
[10] = S. cerevisiae growth inhibition in restrictive medium, OD615, pilot screen, restrictive growth control, yeast lifespan reduction project (AID 706;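 active = growth inhibition above a set limit, 3 SD over mean compound inhibition, in both replicates, cut at about 43% in these data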;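 also: modified DeaD lifespan yeast strain shifted to restrictive glucose medium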); conditions: OD615, 48 h, at 10 µM, stronger effect = higher value
[11] = doxorubicin toxicity protection in MRP-1 cells – H69AR cells, CellTiter-Glo, duplicate, MRP-1 activator project, pilot screen (AID 807;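 active = viability increase at or above a cutoff of the median across tested compounds plus 3 SD, cut at about 8.5% in these data, passing the limit was not always enough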;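 also: compound pretreatment 18-22 h then 72 h combined with doxorubicin; 0% = doxorubicin alone and 100% = vehicle without doxorubicin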); conditions: H69AR viability with doxorubicin, CellTiter-Glo luminescence; at 10 µM; stronger effect = higher value
[12] = viability of HCT116 without oncogenic beta-catenin – human colon tumor cells, pilot screen (AID 823;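 active = cell viability at or below a set limit in both duplicate runs, the limit being the all-compound median minus 4 SD, cut at about 23% in these data, passing the limit was not always enough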;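 also: 0% = wells killed by 20 µM Hyamine and 100% = untreated DMSO cell wells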); conditions: HCT116 beta-catenin knockout viability, CellTiter-Glo, 60 h; at 10 µM; stronger effect = lower value
[13] = viability of PTEN-null HCT116 cells – cell-based, HCT116 clonal line, CellTiter-Glo, pilot screen (AID 824;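 active = viability at or below 27.92% in each of two runs, the all-compound median minus 4 SD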;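 also: 0% = 20 µM Hyamine control and 100% = vehicle cell control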); conditions: HCT116 PTEN-deleted viability, 60 h, at 10 µM, stronger effect = lower value
[14] = RAM pathway blockade in budding yeast – dse1pr::URA3 reporter, 5-FOA selection, pilot screen (AID 869;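 active = inhibition over a set limit, the all-compound mean plus 3 SD, in both replicate runs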;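 also: 0% = DMSO wells with no growth and 100% = 10 µM 1-NA-PP1 with full growth; RAM network block rescues cells from 5-FOA so hits raise OD615 growth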); conditions: S. cerevisiae dse1pr::URA3 5-FOA growth, OD615, 2 d; at 10 µM; stronger effect = higher value; strain carries analog-sensitive mutant Cbk1 kinase
[15] = RAM signaling pathway blockade in yeast – S. cerevisiae, Pdr1DBD-CYC8 efflux-inhibited sensitized strain, primary screen (AID 1298;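 active = RAM network inhibition above 8.4% in each of two replicates, 3 SD over the compound average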;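 also: 0% = DMSO untreated cells without growth and 100% = 10 µM 1-NA-PP1 full growth; higher means more yeast growth rescued from 5-FOA killing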); conditions: S. cerevisiae cbk1-as DSE1-URA3 strain, 5-FOA growth OD615, 2 d; at 50 µM; stronger effect = higher value
[16] = H69AR cells + 2 uM doxorubicin, measured here: viability with 2 uM doxorubicin, stronger effect = lower value
[17] = H69AR cells, compound alone cytotoxicity

Chain of Receptor tyrosine-protein kinase erbB-2 (Homo sapiens) (P04626 whole entry, looked up): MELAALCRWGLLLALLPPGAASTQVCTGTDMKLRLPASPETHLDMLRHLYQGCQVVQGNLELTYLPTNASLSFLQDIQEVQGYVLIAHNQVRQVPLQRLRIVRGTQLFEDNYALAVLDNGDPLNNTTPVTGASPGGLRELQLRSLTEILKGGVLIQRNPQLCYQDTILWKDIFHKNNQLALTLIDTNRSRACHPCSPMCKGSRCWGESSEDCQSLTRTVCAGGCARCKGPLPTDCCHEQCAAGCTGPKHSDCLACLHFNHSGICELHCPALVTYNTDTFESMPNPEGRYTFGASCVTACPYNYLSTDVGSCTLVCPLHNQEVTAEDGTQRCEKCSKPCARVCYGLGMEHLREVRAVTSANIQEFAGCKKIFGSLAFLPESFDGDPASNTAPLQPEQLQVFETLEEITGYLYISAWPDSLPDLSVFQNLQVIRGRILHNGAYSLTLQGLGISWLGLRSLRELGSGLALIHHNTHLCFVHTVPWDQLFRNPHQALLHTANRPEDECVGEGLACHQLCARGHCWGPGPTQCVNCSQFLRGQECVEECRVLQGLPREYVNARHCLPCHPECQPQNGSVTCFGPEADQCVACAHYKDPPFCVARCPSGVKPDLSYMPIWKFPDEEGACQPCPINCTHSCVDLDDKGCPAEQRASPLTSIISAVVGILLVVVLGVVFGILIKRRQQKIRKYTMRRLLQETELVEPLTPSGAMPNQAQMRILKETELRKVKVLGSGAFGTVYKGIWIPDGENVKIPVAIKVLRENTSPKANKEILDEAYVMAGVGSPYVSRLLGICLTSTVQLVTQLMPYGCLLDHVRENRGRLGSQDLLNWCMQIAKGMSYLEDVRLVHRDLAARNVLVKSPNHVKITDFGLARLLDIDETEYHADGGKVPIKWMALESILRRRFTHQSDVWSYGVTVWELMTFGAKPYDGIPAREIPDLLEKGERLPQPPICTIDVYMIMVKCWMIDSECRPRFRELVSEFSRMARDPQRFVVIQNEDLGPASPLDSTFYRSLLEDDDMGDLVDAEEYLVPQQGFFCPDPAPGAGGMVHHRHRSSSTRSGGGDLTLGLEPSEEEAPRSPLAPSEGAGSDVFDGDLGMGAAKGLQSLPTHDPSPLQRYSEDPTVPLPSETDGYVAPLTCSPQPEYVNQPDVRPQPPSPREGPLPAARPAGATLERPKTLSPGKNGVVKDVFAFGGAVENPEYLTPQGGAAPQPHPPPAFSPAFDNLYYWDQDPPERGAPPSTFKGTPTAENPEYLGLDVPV

Compound	viability [1]	Her2 level [2]	viability [3]	viability [4]	viability [5]	differential viability (reversal) ([6]; H69AR cells + 2 uM doxorubicin)	viability [6, 16]	viability [6, 17]	inhibition [7]	inhibition [8]	growth inhibition [9]	growth inhibition [10]	viability increase [11]	viability [12]	viability [13]	inhibition [14]	RAM network inhibition [15]
Cc1ccc(CCP(=O)(O)CN2CCOCC2)cn1	85%	87.5% (inactive)	85% (inactive)	101% (inactive)	104% (inactive)	12.3% (inactive)	91.4%	104%	-7.57% (inactive)	3.61% (inactive)	-11.9% (inactive)	-9.14% (inactive)	0.51% (inactive)	89.2% (inactive)	92.3% (inactive)	0.17% (inactive)	-0.42% (inactive)
Cn1c(C(=O)NCCN2CCN(c3ccccc3F)CC2)cc2c(=O)n(C)c3ccccc3c21	89%	73.5% (inactive)	89% (inactive)	70.3% (inactive)	69.7% (inactive)	-2.84% (inactive)	72.5%	69.7%	-1.03% (inactive)	2% (inactive)	-0.67% (inactive)	-2.32% (inactive)	-2.38% (inactive)	74.4% (inactive)	73.2% (inactive)	0.115% (inactive)	0.11% (inactive)
CCOc1ccc(S(=O)(=O)n2c(C)nc3ccccc32)cc1	93%	112% (inactive)	93% (inactive)	65.8% (inactive)	71.2% (inactive)	-45.5% (inactive)	117%	71.2%	0.51% (inactive)	5.67% (inactive)	-11.5% (inactive)	0.25% (inactive)	1.02% (inactive)	98.2% (inactive)	96.2% (inactive)	1.31% (inactive)	1.31% (inactive)
CCOC(=O)c1ccccc1NC(=O)c1cccnc1	83%	117% (inactive)	83% (inactive)	94.8% (inactive)	96.1% (inactive)	1.67% (inactive)	94.4%	96.1%	1.95% (inactive)	-4.59% (inactive)	-11.9% (inactive)	-21.3% (inactive)	0.06% (inactive)	104% (inactive)	102% (inactive)	1.57% (inactive)	2.22% (inactive)
COc1ccc(OC)c(C(C)NC=O)c1 (stereo not drawn)	89%	90.5% (inactive)	89% (inactive)	102% (inactive)	99.5% (inactive)	0.26% (inactive)	99.2%	99.5%	-6.89% (inactive)	-2.3% (inactive)	-9.25% (inactive)	-7.95% (inactive)	-0.64% (inactive)	95.2% (inactive)	105% (inactive)	1.43% (inactive)	-0.21% (inactive)
CN(C)c1oc(-c2ccccc2F)nc1C#N	95%	99.5% (inactive)	95% (inactive)	82.3% (inactive)	101% (inactive)	11.8% (inactive)	89.5%	101%	-2.8% (inactive)	6.56% (inactive)	-11.3% (inactive)	-2.67% (inactive)	-0.62% (inactive)	112% (inactive)	106% (inactive)	0.58% (inactive)	3.09% (inactive)
Cc1cc2nc(-c3ccco3)cc(C(F)(F)F)n2n1	93.5%	90% (inactive)	93.5% (inactive)	102% (inactive)	93.3% (inactive)	6.71% (inactive)	86.6%	93.3%	1.28% (inactive)	8.17% (inactive)	-17.4% (inactive)	-8.99% (inactive)	1.14% (inactive)	105% (inactive)	105% (inactive)	1.89% (inactive)	2.83% (inactive)
O=C(Nc1cccc(Cl)c1)N1CCN(Cc2ccccc2)CC1	98.5%	99% (inactive)	98.5% (inactive)	103% (inactive)	84.2% (inactive)	5.49% (inactive)	78.7%	84.2%	-6% (inactive)	-0.49% (inactive)	-4.47% (inactive)	-8.27% (inactive)	-1.11% (inactive)	92.1% (inactive)	86.4% (inactive)	1.24% (inactive)	3.81% (inactive)
COc1ccccc1N1C(=O)CCC1(C#N)c1ccccc1 (stereo not drawn)	97%	102% (inactive)	97% (inactive)	104% (inactive)	117% (inactive)	20.5% (inactive)	96.9%	117%	0.68% (inactive)	-3.49% (inactive)	-7.28% (inactive)	0.615% (inactive)	-1.56% (inactive)	108% (inactive)	99.7% (inactive)	1.52% (inactive)	2.81% (inactive)
